The source of these data is PubChem BioAssay (NCATS).

Results filed as inconclusive are left out. A number with no mark means an inactive call. Active and inactive are the calls of the source. The call rests on the fitted dose curve; in most records, active means well fitted curve in the direction sought with a large enough effect; inconclusive means small, poorly fitted or top-dose-only effect, or another doubt; inactive means no such curve, though single readings can be large; an effect the other way counts as inactive or inconclusive.

Experiment [1] addresses Cytochrome P450 3A7 (Homo sapiens) (UniProt P24462). The experiment can be described thus: Cytochrome P450 family 3 subfamily A member 7 (CYP3A7) small molecule antagonists: luciferase biochemical qHTS assay (AID 1963596). Further: on the % scale 0 is the no-effect control and ±100 the full control effect; nearly all actives have a fitted effect of over 40% in size. The note with it: P450-Glo CYP3A7 enzyme luminescence, 1 h; series mostly up to 57.4 µM. Summed up:
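Compounds were screened in qHTS format for interference with CYP3A7 turnover of a proluciferin substrate. Reactions ran 1 h at room temperature after NADPH regeneration solution was added, then luciferin product was detected by luminescence.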
A general note: In qHTS, concentration-response curves come from the screen itself.

The nature of experiment [2]: Cellular viability qHTS for adrenocortical cancer (ACC) cell line SW-13 (AID 1963989). Further: nearly all actives have a fitted effect of over 65% in size. Further: potency means the concentration at half of the fitted maximal effect.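 On activity (max response): cells grown in serum-free medium with ITS supplement; on the % scale 0 is the no-effect control and ±100 the full control effect.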 The note with it: SW-13 ACC cells viability, CellTiter-Glo, 48 h; activity (max response): hits give low values. Summed up:
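IC50 and maximal-response values come from four-parameter logistic fits of titration data. SW-13 cells in serum-free medium received compounds (up to 46 uM final) for 48 h before CellTiter-Glo luminescence.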

A short description of experiment [3]: Cellular viability qHTS for adrenocortical cancer (ACC) cell line NCI-H295R (AID 1963990). Further: nearly all actives have a fitted effect of over 60% in size. Further: potency means the concentration at half of the fitted maximal effect. The note with it: CellTiter-Glo ATP luminescence, 48 h; series mostly up to 46.1 µM. The essentials: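 Adrenocortical carcinoma cells, suspended at 300 000 cells/mL in serum-free DMEM plus ITS, rested overnight before pin transfer of compound. After two days' incubation, ATP-dependent luminescence was recorded and curve-fitted.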

Chain of Cytochrome P450 3A7 (Homo sapiens) (P24462 whole entry, looked up): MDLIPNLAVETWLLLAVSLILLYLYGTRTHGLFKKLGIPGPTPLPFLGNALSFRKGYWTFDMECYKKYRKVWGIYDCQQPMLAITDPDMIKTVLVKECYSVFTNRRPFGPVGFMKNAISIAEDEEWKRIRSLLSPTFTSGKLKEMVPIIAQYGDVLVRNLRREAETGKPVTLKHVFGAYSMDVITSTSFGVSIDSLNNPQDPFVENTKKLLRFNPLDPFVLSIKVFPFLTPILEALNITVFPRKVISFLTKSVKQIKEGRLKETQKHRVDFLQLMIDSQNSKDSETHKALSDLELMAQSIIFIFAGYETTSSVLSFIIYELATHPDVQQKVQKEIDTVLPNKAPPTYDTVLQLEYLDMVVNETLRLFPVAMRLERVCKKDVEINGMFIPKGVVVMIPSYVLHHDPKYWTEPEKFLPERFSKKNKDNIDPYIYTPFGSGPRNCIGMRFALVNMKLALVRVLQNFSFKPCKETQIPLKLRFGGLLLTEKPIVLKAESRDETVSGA

On to `OCC(O)CS` (configuration not stated), for which the Potency result in experiment [1] and in experiment [3] was “inactive” each time. Further, the activity (max response) in experiment [2] was 8.13%.

Regarding `O=C(O)CCC(=O)OC[C@@H](NC(=O)C(Cl)Cl)[C@H](O)c1ccc([N+](=O)[O-])cc1`, the Potency entry in experiment [1] and in experiment [3] was “inactive” each time. Further, in experiment [2], the activity (max response) is -6.44%.

With `CC(N)CCCC(C)(C)O` (configuration not stated), the Potency result in experiment [1] and in experiment [3] was “inactive” in each case. Further, in experiment [2], the activity (max response) was 18.8%.

On to `COC(=O)c1cc(Cl)ccc1NS(=O)(=O)C(F)(F)F`, for which the Potency result in experiment [1] and in experiment [3] was “inactive” throughout. Moreover, the activity (max response) in experiment [2] is -0.552%.

Turning to `O=C1Nc2cc(Cl)ccc2Oc2ccccc21`, the Potency result in experiment [1] and in experiment [3] was “inactive” in each case. The activity (max response) in experiment [2] was -3.37%.

For the compound `CC(=O)OCC(=O)[C@@]1(OC(C)=O)[C@@H](C)C[C@H]2[C@@H]3C[C@H](F)C4=CC(=O)C=C[C@]4(C)[C@@]3(F)[C@@H](O)C[C@@]21C`, the Potency result in experiment [1] and in experiment [3] was “inactive” in each case. In addition, the activity (max response) in experiment [2] was 3.57%.

In the case of `CN(C)C(=O)Nc1ccc(Cl)c(Cl)c1`, the Potency entry in experiment [1] and in experiment [3] was “inactive” each time.

Take `Oc1c(Br)cc(Br)c2cccnc12`: the Potency result in experiment [1] was “inactive”. Further, the Potency was 4.61 µM (active) in experiment [2] and 1.64 µM (active) in experiment [3].

As for `CCN(CC)CC(=O)Nc1c(C)cccc1C`, the Potency entry in experiment [1] and in experiment [3] was “inactive” each time. Further, the activity (max response) in experiment [2] was 2.91%.

Turning to `Cc1ccc(NC(=O)Nc2cc(C(F)(F)F)ccc2F)cc1Nc1ccc2c(c1)NC(=O)/C2=C\c1ccc[nH]1`, the Potency entry in experiment [1] was “inactive”. For the same compound, the Potency in experiment [2] was 22.4 µM (active); in experiment [3], 25.1 µM (active).

With `CN(C)C(=O)CNC(=O)Cc1ccccc1`, the Potency result in experiment [1] and in experiment [3] was “inactive” throughout. Further, the activity (max response) in experiment [2] is -6.74%.
